Reference: article PMC4552634, “A New Set of Chemical Starting Points with Plasmodium falciparum Transmission-Blocking Potential for Antimalarial Drug Discovery” (PLoS ONE, 2015)
Hit rate of the full screen: of about 13,000 compounds, about 3,200 (25%) showed an effect of 50% or more. This is one part of the list.

Test system: P. falciparum stage V gametocytes
Set-up: BacTiter-Glo ATP luminescence viability of purified stage V gametocytes in 384-well plates, per cent inhibition versus DMSO
Details: 48 h, 5 µM; inhibitor

| SMILES | % Inhibition [%] |
| --- | --- |
| CC(C)[C@H](NC(=O)c1ccc(O)c(-c2ccc(Cl)c(Cl)c2)c1)C(=O)NCCN1CCCCC1 [TCMDC-140858] | 1.563 |
| COc1cccc(CNC(=O)NC2CCN(c3ccnc(Nc4cc(OC)c(OC)c(OC)c4)n3)C2)c1 (stereo not drawn) [TCMDC-133628] | 38.97 |
| COc1ccc(-c2nc3nc4ccccc4cc3[nH]2)c(OCC(O)CNC(C)C)c1 (stereo not drawn) [TCMDC-137443] | 26.08 |
| N#Cc1cncc(-c2nc3c(N4CCN(c5cnccn5)CC4)cccc3n2CCNCc2ccccc2)c1 [TCMDC-133413] | -21.4 |
| O=c1cc(NCCCNCc2cc3c(Cl)cc(Cl)cc3[nH]2)[nH]c2ccccc12 [TCMDC-139789] | 2.174 |
| CC(C)(C)c1ccc(/C=C/C(=O)NCCCCCN2CCC(c3c[nH]c4ccccc34)CC2)cc1 [TCMDC-139247] | 18.04 |
| O=C(Cc1ccccc1)NC1CCN(c2ccnc3cc(Cl)ccc23)C1 (stereo not drawn) [TCMDC-133663] | -4.28 |
| O=C(NCCCCN1CCC(O)(c2ccc3c(c2)OCO3)CC1)c1ccc(NC(=O)c2ccc(Cl)cc2)cc1 [TCMDC-138356] | -1.021 |
| OC(COCc1ccc(-c2ccccc2)cc1)CN1CCCCC1 (stereo not drawn) [TCMDC-132069] | -30.91 |
| CC[C@H]1CN(Cc2ccco2)CC[C@H]1CCCc1ccnc2ccc(O)cc12 [TCMDC-140336] | 6.613 |
| Cc1cc(Cl)ccc1NC(=O)Nc1ccc2nccc(N3CCN(C)CC3)c2c1 [TCMDC-139357] | 8.372 |
| CCCc1cc(O)c2c3c(c(=O)oc2c1)CN(C)CC3 [TCMDC-124226] | -5.24 |
| CSc1ccc(CN2CCC(NC(=O)c3ccc(-c4cccc(C(F)(F)F)c4)s3)CC2)cc1 [TCMDC-134340] | 5.591 |
| O=C(Nc1cccc(-c2cc(-c3c(Cl)cccc3Cl)no2)c1)c1cncc(-c2cccs2)c1 [TCMDC-136736] | -10.57 |
| CC1CCCCN1CCCNc1ncc2c(-c3ccc(NC(=O)Nc4cc(C(F)(F)F)ccc4F)c(F)c3)nn(C)c2n1 (stereo not drawn) [TCMDC-141608] | 97.41 |
| c1ccc2c(NCCCCCCNc3ccnc4ccccc34)ccnc2c1 [TCMDC-137913] | 91.15 |
| O=C(NCC1CC1)C1CCN(C(c2ccccc2)c2cc(F)cc(F)c2)CC1 (stereo not drawn) [TCMDC-135513] | 62.39 |
| CCN(CC)CCN(Cc1ccc(-c2ccc(C(F)(F)F)cc2)nc1)C(=O)Cn1cc(Cc2cnn(C)c2)c(=O)n2nc(-c3ccccc3)cc12 [TCMDC-140691] | 119 |
| CS(=O)(=O)c1ccc(CCNCc2ccc(-c3ccc(CNC4Cc5ccccc5C4)cc3)nc2)cc1 [TCMDC-141615] | 5.211 |
| O=C(NCc1ccc(F)cc1)c1ccc(N2CCN(c3ccncc3)CC2)cn1 [TCMDC-135157] | 0.3973 |
| CCOc1ccc(-c2nonc2NC(=O)c2ccc(Cl)cc2)cc1OCC [TCMDC-125210] | 29.52 |
| COC(=O)c1ccc2nc(-c3cc(OC)c(O)c(C(=O)NC4CCN(Cc5ccccc5)CC4)c3)[nH]c2c1 [TCMDC-140427] | 6.107 |
| CCN(C)c1cc(C(=O)N[C@@H](Cc2ccccc2)[C@H](O)CNC(C)(C)c2cccc(OC)c2)cc(N2CCCC2=O)c1 [TCMDC-134529] | 28.65 |

| SMILES | % Inhibition [%] |
| --- | --- |
| COC(=O)c1ccc(CC(C)NCC(O)c2ccccc2Cl)cc1 (stereo not drawn) [TCMDC-131422] | 7.207 |
| COc1cccc(CNC(=O)c2cccc(-c3ccc(CN4CCC(N5CCCC5)CC4)cc3)n2)c1 [TCMDC-134416] | 30.7 |
| Cc1cc(N[C@@H](Cc2ccccc2)C(=O)Nc2ccccc2)nc(NCCN2CCCC2)n1 [TCMDC-134925] | 33.54 |
| CC(C)CNCc1ccc(-c2cccc(CNC3CCN(Cc4ccccc4)CC3)c2)cc1 [TCMDC-140480] | 110 |
| CN(C)c1ccc(CN2CCC(CNC(=O)c3cc(-c4cccc(C(F)(F)F)c4)cs3)C2)cc1 (stereo not drawn) [TCMDC-134452] | 29.06 |
| CC1(C)[C@H]2CC[C@@H](CNc3nc(NCCc4cnc[nH]4)nc(NCc4cc(F)ccc4F)n3)[C@@H]1C2 [TCMDC-139317] | -2.684 |
| CC(C)C(C(=O)n1ncc2c3c(N)nc(N)nc3ccc21)C(C)C [TCMDC-137333] | -35.38 |
| CCCc1cn2c3c(cc(C(=O)N[C@@H](Cc4ccccc4)[C@H](O)CNC4CCOCC4)cc13)N(CC)S(=O)(=O)CC2 [TCMDC-135774] | 46.67 |
| COc1c(C)[nH]c(C)c(-c2ccc(Oc3cccc(C(F)(F)F)c3)cc2)c1=O [TCMDC-135253] | 67.89 |
| Cc1ccc(Oc2ccc(NC(=O)CNc3ccccc3N3CCCC3=O)cc2)cc1 [TCMDC-125245] | -23.96 |
| CS(=O)(=O)NCCCNCc1cccc(-c2ccc(-c3nc4ccccc4[nH]3)s2)c1.O=C(O)C(F)(F)F [TCMDC-133088] | 4.156 |
| CCOC(=O)c1c(CN2CCCC2)n(-c2ccccc2)c2cc(Br)c(O)cc12 [TCMDC-124122] | -23.97 |
| c1ccc2c(NCCCCCCCNc3ccnc4ccccc34)ccnc2c1 [TCMDC-137897] | 122.9 |
| Cc1cc(N(C)C)nc(Nc2ccc(NC(=O)C(C)Oc3ccccc3)cc2)n1 (stereo not drawn) [TCMDC-124974] | 7.49 |
| COc1cc2ncnc(Nc3ccc(OCc4ccccc4)c(OCc4ccccc4)c3)c2cc1OC [TCMDC-131922] | -20.12 |
| CC1(C)N=C(N)N=C(N)N1OCC1COc2ccccc2O1 (stereo not drawn) [TCMDC-131585] | 1.956 |
| Cc1cc(C2CCN(CCCCNC(=O)c3ccc(NC(=O)c4ccc(Cl)cc4)cc3)CC2)c(C)cc1OCc1ccncc1 [TCMDC-138308] | 71.5 |
| Cc1cc(C(=O)NCc2ccc(-c3c(C)noc3C)cc2)n(-c2ccccc2)n1 [TCMDC-133780] | 16.41 |
| CS(=O)(=O)c1ccc(CNCc2ccc(-c3ccc(-c4nc5ccc(F)cc5[nH]4)s3)cc2)cc1 [TCMDC-132900] | 4.618 |
| COc1cccc(OC)c1CN1CCC(N(C)CCCCCCCCCN2CCC(OC(=O)Nc3ccccc3-c3ccccc3)CC2)CC1 [TCMDC-134690] | 126.7 |
| CCn1c(-c2nonc2N)nc2c(-c3cccc(NC(=O)Nc4cccc(OC)c4)c3)ncc(OCCCN)c21 [TCMDC-136180] | 96.94 |
| COc1cccc(C(=O)C2CC2CN2CC=C(c3c[nH]c4cccc(Br)c34)CC2)c1 (stereo not drawn) [TCMDC-136773] | -17.42 |
| Cc1ccc(NC(=O)c2c(C)noc2-c2snnc2C)cc1 [TCMDC-125783] | 10.03 |

| SMILES | % Inhibition [%] |
| --- | --- |
| O=c1cc(NCCCNC2CCOc3c(Cl)cc(Cl)cc32)[nH]c2ccccc12 (stereo not drawn) [TCMDC-139477] | 33.79 |
| CN(C)CCCSc1ccccc1NC(=O)C=Cc1ccccc1 [TCMDC-125843] | 7.207 |
| O=C(/C=C/c1cc(F)cc(C(F)(F)F)c1)N1CCC(CN2CCC(c3c[nH]c4ccccc34)CC2)CC1 [TCMDC-140385] | -12.95 |
| Cc1ccc(NC(=O)c2ccc(CN3CCCN(Cc4cccc(C#N)c4)CC3)cc2)cc1F [TCMDC-136394] | -18.71 |
| COc1ccc(NC(=O)/C=C/c2ccc(-c3ccccc3)cc2)cc1N1CCN(C)CC1 [TCMDC-138979] | -7.206 |
| CC(Cc1ccc(NC(=O)c2ccc(CNCCc3ccccc3)cc2)cc1)NCCc1cccc(Cl)c1 (stereo not drawn) [TCMDC-139867] | 108.4 |
| ON=C1CCc2cc(-c3nc(-c4ccc(OCCN5CCCCC5)cc4)[nH]c3-c3ccncc3)ccc21 [TCMDC-141174] | 1.604 |
| CCCCOc1c(CCNCCCCNCCc2cc(OC)c3ccccc3c2OCCCC)cc(OC)c2ccccc12 [TCMDC-137848] | 124.7 |
| N=C(N)c1ccc(NN=Cc2ccc(Oc3ccc(C(=N)N)cc3)cc2)cc1 [TCMDC-137493] | 43.38 |
| COc1ccc(C=NNc2cc(C)nc3ccc(OC)cc23)c(OC)c1 [TCMDC-123955] | 105.7 |
| Clc1cccc(C=NNc2nc(Nc3ccccc3)nc(Nc3ccccc3)n2)c1 [TCMDC-125798] | 24.55 |
| Cc1cccc2[nH]c(-c3cccc(-c4cccc(CNCc5ccccc5)c4)c3)nc12 [TCMDC-132713] | 10.68 |
| CC(C)c1ccc(CN2CCC(CNC(=O)c3cc(-c4cccc(F)c4)cs3)C2)cc1 (stereo not drawn) [TCMDC-134437] | 107.7 |
| COc1ccccc1CCNc1nc(C)cc(NCCC(=O)NCCOc2ccccc2)n1 [TCMDC-134799] | 41.79 |
| CC(C)(CNC(=O)C1CCN(CCOc2ccc(Cl)cc2)CC1)c1nc(-c2ccc(Cl)c(O)c2)c(-c2ccncc2)[nH]1 [TCMDC-141124] | -30.29 |
| CC(=O)Nc1ccc(C(=O)Nc2ccc(-c3csc(-c4nc5ccccc5[nH]4)c3)cc2)cn1 [TCMDC-132393] | 4.532 |
| O=C(O)CNCC(O)c1ccccc1 (stereo not drawn) [TCMDC-131775] | 4.722 |
| Cc1cccnc1Nc1nc(-c2ccccn2)cs1 [TCMDC-125846] | 115 |
| COc1cc(NC(=O)CCCCCCCN2CCN(C)CC2)c2ncccc2c1 [TCMDC-138214] | -6.593 |
| CN(C)Cc1ccc(-c2ccc(NC(=O)c3ccc4c(=O)n(Cc5ccccc5)cnc4c3)cc2)cc1 [TCMDC-132361] | 121.5 |
| COc1cccc(NC(=O)Nc2cc(-c3ccc4[nH]ncc4c3)cc3c2CNC3=O)c1 [TCMDC-133475] | 14.15 |
| CCC(C)NCC(O)(c1ccc(Cl)cc1)c1ccc(Cl)cc1 (stereo not drawn) [TCMDC-123502] | 68.55 |
| O=C(Nc1ccc(Cn2nc(Cl)c(N3CCNCC3)cc2=O)cc1)Nc1ccc(-c2ccccc2)cc1 [TCMDC-141700] | -30.94 |
